Measurements reported in the supplement of paper PMC3334620.
The full ranking holds about 33,000 sequences; the median of “E-score (-0.5 to 0.5)” is about -0.021, and the highest 2% start at about 0.32. This excerpt belongs to a sample that is enriched for the highest values.

molecular target: T1, Zap1 (UniProt P47043); experiment: PBM E-score (8-mer binding enrichment) (E-score (-0.5 to 0.5)); higher = stronger / more preferred TF binding; conditions: protein concentration: 200 nM; construct: GST-full length
T1 sequence: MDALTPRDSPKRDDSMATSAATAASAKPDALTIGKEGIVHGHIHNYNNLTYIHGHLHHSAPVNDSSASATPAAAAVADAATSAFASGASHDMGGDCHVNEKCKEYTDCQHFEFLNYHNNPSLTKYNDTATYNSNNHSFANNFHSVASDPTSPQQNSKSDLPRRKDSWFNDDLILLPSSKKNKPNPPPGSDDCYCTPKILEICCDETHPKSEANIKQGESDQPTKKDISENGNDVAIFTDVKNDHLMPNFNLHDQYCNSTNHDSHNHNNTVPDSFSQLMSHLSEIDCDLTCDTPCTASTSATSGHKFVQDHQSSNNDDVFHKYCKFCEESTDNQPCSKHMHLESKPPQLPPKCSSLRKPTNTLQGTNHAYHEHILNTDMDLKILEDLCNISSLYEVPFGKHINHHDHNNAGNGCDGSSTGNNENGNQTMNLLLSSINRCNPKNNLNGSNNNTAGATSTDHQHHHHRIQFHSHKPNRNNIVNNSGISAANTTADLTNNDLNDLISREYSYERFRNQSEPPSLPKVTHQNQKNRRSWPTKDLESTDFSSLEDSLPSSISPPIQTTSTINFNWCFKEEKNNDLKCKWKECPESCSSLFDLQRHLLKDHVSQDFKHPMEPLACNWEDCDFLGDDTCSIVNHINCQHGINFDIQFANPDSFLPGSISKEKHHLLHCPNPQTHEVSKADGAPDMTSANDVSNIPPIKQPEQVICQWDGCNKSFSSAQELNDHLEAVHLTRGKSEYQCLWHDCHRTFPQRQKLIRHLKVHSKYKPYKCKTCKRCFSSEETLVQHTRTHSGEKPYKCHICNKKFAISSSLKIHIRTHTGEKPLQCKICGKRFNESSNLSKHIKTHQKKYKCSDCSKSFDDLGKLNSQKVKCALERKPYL
Outline: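 Universal all-10-mer Agilent arrays, double-stranded by primer extension on fresh or once-stripped slides, were probed with about 100-200 nM GST-tagged yeast transcription factors made by PURExpress. Fluorescent anti-GST detected bound protein, and masliner normalised the scans. E-scores from the Universal PBM Analysis Suite were given to each ungapped eight-base word pooled with its reverse complement.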

Compared with AGGTTAGC, AGGTTAGA is lower in “PBM E-score” value: 0.23 for the first, 0.185 for the second.

Compared with CAGTTACG, CGCTCTCC is lower in “PBM E-score” value: -0.0217 for the first, -0.119 for the second.

Going from ATCCTCTA to AAACGCCG, the “PBM E-score” value falls from -0.118 to -0.159.

Going from TACTGGGA to ACCAATCG, the “PBM E-score” value rises from 0.0284 to 0.0293.

Compared with ACACGCTA, CGCCTCAA is higher in “PBM E-score” value: -0.194 for the first, -0.107 for the second.

Going from CTCGAAGA to GATTCCTA, the “PBM E-score” value rises from 0.0261 to 0.0308.

Going from CGATCCAC to ACGTTACG, the “PBM E-score” value rises from 0.00013 to 0.0601.

Going from AGGTTACG to AAGTTACG, the “PBM E-score” value falls from 0.459 to 0.17.

First: ATAACTCC
Second: AAGGTTGG
The “PBM E-score” value of the first is lower: 0.128 for the first, 0.281 for the second.

Going from AAGGTTGC to AAGGTTGT, the “PBM E-score” value rises from 0.343 to 0.384.

First: CAGGTTGC
Second: AAGGTTGA
The “PBM E-score” value of the first is lower: 0.0972 for the first, 0.149 for the second.

First: CAGGTTGG
Second: GTCAGAAC
The “PBM E-score” value of the first is higher: 0.0671 for the first, 0.0394 for the second.

Compared with AAATGGGA, GTCCCCCA is lower in “PBM E-score” value: -0.0864 for the first, -0.185 for the second.

Going from GCGGTTAC to GCTGTTAC, the “PBM E-score” value falls from 0.452 to -0.104.

Compared with GCGGTTAA, CCGGTTAA is lower in “PBM E-score” value: 0.356 for the first, 0.261 for the second.

Compared with CCGGTTAG, CCGGTTAC is higher in “PBM E-score” value: 0.159 for the first, 0.398 for the second.

Compared with CCGGTTTC, GCGGTTCC is higher in “PBM E-score” value: 0.0368 for the first, 0.217 for the second.

Going from GCGGTTGA to AAGCTTGT, the “PBM E-score” value rises from 0.149 to 0.15.

First: CATCGTTC
Second: AGGAACCA
The “PBM E-score” value of the first is lower: -0.015 for the first, 0.0162 for the second.

Compared with CGAGCGCC, AGTTGGTC is higher in “PBM E-score” value: -0.202 for the first, 0.0383 for the second.

Compared with AGTCTTAG, GTATCCAA is higher in “PBM E-score” value: -0.182 for the first, 0.0926 for the second.

First: CCTGGCCC
Second: GGTTATTA
The “PBM E-score” value of the first is lower: -0.0746 for the first, 0.438 for the second.

Going from AGTTATTA to GGTTATCA, the “PBM E-score” value rises from 0.106 to 0.445.

Compared with AGTTAGTA, CGTTATTA is higher in “PBM E-score” value: -0.00813 for the first, 0.114 for the second.

Going from GGTTAGTA to CGTTATCA, the “PBM E-score” value falls from 0.325 to 0.0155.

First: AGTTATCA
Second: CGTTAGTA
The “PBM E-score” value of the first is higher: 0.186 for the first, 0.0365 for the second.

First: CAGAGATC
Second: CCGAGAAA
The “PBM E-score” value of the first is lower: -0.134 for the first, 0.187 for the second.

Compared with ACCCAGCA, CGAATGAG is lower in “PBM E-score” value: 0.0307 for the first, -0.106 for the second.

First: AGTTATAG
Second: ACCCTCAA
The “PBM E-score” value of the first is lower: 0.148 for the first, 0.361 for the second.

Compared with ACCCTCAT, ACCCTCAC is lower in “PBM E-score” value: 0.267 for the first, 0.251 for the second.

First: TCCCTCAA
Second: CCCCTCAA
The “PBM E-score” value of the first is higher: 0.014 for the first, -0.068 for the second.

Compared with ACCCTCAG, GGAGACGA is lower in “PBM E-score” value: 0.325 for the first, -0.032 for the second.

Compared with ATCTTTAA, GGCCAGTA is lower in “PBM E-score” value: 0.206 for the first, 0.177 for the second.

First: AGTGGCTC
Second: AATCCTTG
The “PBM E-score” value of the first is lower: -0.175 for the first, 0.0209 for the second.

Compared with CATACCCC, GATACCCC is higher in “PBM E-score” value: 0.348 for the first, 0.37 for the second.

Compared with AATACCCC, GATACCAC is lower in “PBM E-score” value: 0.237 for the first, 0.183 for the second.

Going from CATACCCA to GATACCCA, the “PBM E-score” value falls from 0.221 to 0.184.

Compared with ATGTGAAG, ATGGGGGG is lower in “PBM E-score” value: -0.00714 for the first, -0.045 for the second.

First: ACTCGCAA
Second: CGCTTTGA
The “PBM E-score” value of the first is lower: 0.0584 for the first, 0.0708 for the second.

First: CCTATAGG
Second: ACTATAGG
The “PBM E-score” value of the first is higher: 0.346 for the first, 0.0613 for the second.

First: CCTATAGC
Second: ATTGGCGG
The “PBM E-score” value of the first is higher: -0.0148 for the first, -0.0834 for the second.

Compared with AGCCCAAC, ACCCCTAT is higher in “PBM E-score” value: -0.0986 for the first, 0.324 for the second.

First: CCCCCTAG
Second: ACCCCTCT
The “PBM E-score” value of the first is lower: -0.343 for the first, 0.174 for the second.
